Laboratory results reported in PubChem BioAssay AID652042 (Broad Institute, 2013).
The campaign covered roughly 1,100 compounds. About 350 (32%) were called active. The rule behind the calls is not given here. A selection follows. Entries with a potency or affinity are not part of this list.

assay: CEM21 lymphoblast cell cytotoxicity, dose response, cytotoxicity control for viral fusion inhibitor project, CellTiter-Glo luminescence, cherry-picked (AID 652042); settings: CEM21 cells viability, CellTiter-Glo ATP luminescence, 24 h; series mostly up to 35 µM

| Structure (SMILES) | activity change, negative = cytotoxicity |
| --- | --- |
| CC(=O)Nc1ccc(C(=O)OCC(=O)NC(=O)NCc2ccccc2)cc1 | inactive |
| CCCOc1ccc(C(F)(F)F)cc1NC(=O)CCc1c(C)noc1C | inactive |
| CCN(C[C@H]1N[C@@](CC)(C(=O)OC)[C@H]2C(=O)N(Cc3ccccc3)C(=O)[C@@H]12)S(=O)(=O)c1ccc(OC)cc1 | inactive |
| O=C1CC(C(=O)N(CC2CCCO2)C(C(=O)NC2CCCCC2)c2ccncc2)CS1 (centres undefined) | inactive |
| OC1(c2ccc(OC(F)F)cc2)CSC(=Nc2cccnc2)N1C1CC1 (centres undefined) | inactive |
| Cc1noc(C)c1S(=O)(=O)N(C)C[C@@H]1Oc2ccc(NC(=O)NC3CCCCC3)cc2CC(=O)N([C@H](C)CO)C[C@@H]1C | inactive |
| COc1ccc(S(=O)(=O)N(C)C[C@@H]2Oc3ccc(NC(=O)C4CCCCC4)cc3CC(=O)N([C@@H](C)CO)C[C@@H]2C)cc1 | inactive |
| C[C@H]1CN([C@@H](C)CO)C(=O)Cc2cc(NC(=O)Cc3ccccc3)ccc2O[C@H]1CN(C)S(=O)(=O)c1cccs1 | inactive |
| CC(C)(C)c1ccc(-c2noc(CCC(=O)NCC3CCCO3)n2)cc1 (centres undefined) | inactive |
| O=C(c1cc(COc2cccc(C(F)(F)F)c2)on1)N1CCC(c2ccncc2)CC1 | inactive |
| CCCNC(=O)C[C@@H]1C[C@H]2c3cc(NC(=O)Cc4ccncc4)ccc3O[C@H]2[C@@H](CO)O1 | inactive |
| O=C(CCNC(=O)c1ccc(Br)cc1)NNC(=O)COc1ccccc1F | inactive |
| O=C(NCCc1ccccc1F)c1ccc2c(c1)OCCO2 | inactive |
| COc1ccc(NS(=O)(=O)c2ccc3c(c2)OCCO3)cc1OC | inactive |
| Nc1c(S(=O)(=O)c2ccccc2)cnc2c(-c3ccc(F)cc3)cnn12 | inactive |
| COC(=O)CNC(c1ccccc1)c1cc(C)ccc1NC(=O)CNC(=O)OCc1ccccc1 (centres undefined) | inactive |
| COc1ccc(C(C(=O)NC(C)(C)C)N(CCC(C)C)C(=O)CCC(=O)Nc2cc(C)on2)cc1 (centres undefined) | inactive |
| CCN(CC)c1nc(Nc2ccccc2)nc(Oc2ccc(=O)[nH]n2)n1 | inactive |
| COc1ccc2c(c1)OC[C@H]1[C@H]2N2C(=O)CN(Cc3ccc(C)cc3)C(=O)[C@@]2(C)[C@H]1c1ccccc1 | inactive |
| C[C@H]1NC(=O)[C@@]2(C)[C@H](c3ccccc3)[C@H]3COc4ccccc4[C@@H]3N2C1=O | inactive |
| Cc1ccc(-n2nc3c(c2NC(=O)c2ccco2)CS(=O)C3)cc1 (centres undefined) | inactive |
| C=CCN1C(=S)CC(c2ccccc2)=Nc2ccccc21 | inactive |
| O=C(c1ccc2c(c1)OCO2)N(CC1CCCO1)C1(C(=O)NC2CCCCC2)CCCCC1 (centres undefined) | inactive |
| CON(C)c1nc(OCCNC(=O)OCc2ccc(Cl)cc2C)nc(N(C)C)n1 | inactive |
